# Experimental data as given in PubChem BioAssay (Tox21).
# Values without a mark were called inactive. Inconclusive results are not listed. A call without a number means that no potency is given here. The source made the active and inactive calls. Unless noted, calls follow the shape of the dose curve; as a rule, active = well fitted curve in the direction sought with a large enough effect in the repeat runs; inconclusive = weak or mixed curves; inactive = no such curve, though single readings can be large; an effect the other way counts as inactive or inconclusive.
# How the values were obtained:
# [1] = qHTS assay to test for compound auto fluorescence at 535 nm (green) in HEK293 cells (AID 720680)
# [2] = qHTS assay to test for compound auto fluorescence at 460 nm (blue) in HEK293 cell free culture (AID 720681)
# In short: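 Test compounds were pinned into cell-free culture medium (DMEM with 10% FBS) and fluorescence was read directly at Ex/Em 405/460 nm. Signals were expressed as fluorescence equivalents of triamterene, with DMSO vehicle as control.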
# [3] = qHTS assay to test for compound auto fluorescence at 535 nm (green) in HEK293 cell free culture (AID 720682)
# In short: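 DMEM + 10% FBS, cell-free; cpd or DMSO pinned in; Ex485/Em535 read; output as fluorescein-equivalent signal.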
# [4] = qHTS assay to test for compound auto fluorescence at 590 nm (red) in HEK293 cell free culture (AID 720683)
# In short: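 Tox21 10K library compounds were pinned into cell-free DMEM with 10% FBS and fluorescence was read at excitation 540 nm. Activity is expressed as Rose Bengal sodium equivalency.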
# [5] = qHTS assay to test for compound auto fluorescence at 460 nm (blue) in HepG2 cell free culture (AID 720685)
# In short: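 Cell-free plates of MEM plus 10% FBS received 23 nL compound or DMSO vehicle; blue-channel (405/460 nm) intensity scored against triamterene as reference fluorophore.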
# [6] = qHTS assay to test for compound auto fluorescence at 535 nm (green) in HepG2 cell free culture (AID 720686)
# [7] = qHTS assay to test for compound auto fluorescence at 460 nm (blue) in HepG2 cells (AID 720687)
# In short: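 Cells (2,000/well in MEM with 10% FBS) attached overnight at 37 C, then were exposed to compound or DMSO for 1 hr at 37 C, 5% CO2. Fluorescence read at Ex/Em 405/460 nm, expressed as triamterene-equivalent signal.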
# [8] = molecular target: Glucocorticoid receptor (Homo sapiens) (UniProt P04150); experiment: qHTS assay to identify small molecule agonists of the glucocorticoid receptor (GR) signaling pathway (AID 720691; active = well fitted activation curve with a large enough effect in the signal ratio in the repeat runs, not every such curve was filed as active; the % refers to the signal ratio; also: potency is read from the fitted curve at half-maximal effect)
# Sequence of Glucocorticoid receptor (Homo sapiens) (P04150 whole entry, looked up): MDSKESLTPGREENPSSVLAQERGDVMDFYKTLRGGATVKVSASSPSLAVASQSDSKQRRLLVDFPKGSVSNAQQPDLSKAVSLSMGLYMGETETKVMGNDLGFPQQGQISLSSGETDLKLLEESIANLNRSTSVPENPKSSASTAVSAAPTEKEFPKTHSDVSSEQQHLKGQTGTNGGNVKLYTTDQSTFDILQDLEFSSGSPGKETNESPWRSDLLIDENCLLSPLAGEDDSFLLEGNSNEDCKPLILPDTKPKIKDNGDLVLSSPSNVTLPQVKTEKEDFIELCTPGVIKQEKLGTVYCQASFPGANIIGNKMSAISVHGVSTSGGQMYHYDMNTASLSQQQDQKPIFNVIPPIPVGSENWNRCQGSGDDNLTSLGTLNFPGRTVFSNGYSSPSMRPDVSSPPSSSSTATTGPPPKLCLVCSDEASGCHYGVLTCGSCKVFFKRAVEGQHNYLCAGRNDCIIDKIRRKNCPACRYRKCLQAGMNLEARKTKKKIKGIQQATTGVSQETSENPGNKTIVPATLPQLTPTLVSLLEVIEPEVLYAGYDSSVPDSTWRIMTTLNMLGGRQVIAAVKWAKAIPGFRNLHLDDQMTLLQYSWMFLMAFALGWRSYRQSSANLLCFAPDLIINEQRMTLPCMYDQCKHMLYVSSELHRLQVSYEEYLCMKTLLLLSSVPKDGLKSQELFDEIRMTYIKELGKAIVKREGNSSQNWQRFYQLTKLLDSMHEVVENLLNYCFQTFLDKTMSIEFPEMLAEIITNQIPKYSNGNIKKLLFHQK
# In short: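 A HeLa cervical cancer line expressing GR and a glucocorticoid response element-driven beta-lactamase gene is treated with compounds for 18 h; LiveBLAzer B/G FRET substrate is then applied and fluorescence read.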
# [9] = qHTS assay to identify small molecule antagonists of the glucocorticoid receptor (GR) signaling pathway - cell viability counter screen (AID 720693); also: nearly all actives have a fitted effect of over 55% in size
# [10] = qHTS assay for identifying genotoxic compounds that show differential cytotoxicity against isogenic chicken DT40 cell lines with known DNA damage response pathways - wild type cell line (AID 743012); also: nearly all actives have a fitted effect of over 60% in size; also: potency is read from the fitted curve at half-maximal effect
# In short: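 300 wt DT40 cells/well; cpd (DMSO) pintool-transferred after ~0.5 h at 37 C/5% CO2; 40 h incubation; CellTiter-Glo added, 30 min RT; luminescence read.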
# [11] = qHTS assay for identifying genotoxic compounds that show differential cytotoxicity against isogenic chicken DT40 cell lines with known DNA damage response pathways - Rev3 mutant cell line (AID 743014); also: nearly all actives have a fitted effect of over 55% in size; also: potency is read from the fitted curve at half-maximal effect
# [12] = qHTS assay for identifying genotoxic compounds that show differential cytotoxicity against isogenic chicken DT40 cell lines with known DNA damage response pathways - Rad54/Ku70 mutant cell line (AID 743015); also: nearly all actives have a fitted effect of over 60% in size; also: potency is read from the fitted curve at half-maximal effect
# [13] = qHTS assay to identify small molecule antagonists of the androgen receptor (AR) signaling pathway using the MDA cell line - cell viability counter screen (AID 743041; also: nearly all actives have a fitted effect of over 45% in size)
# In short: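 qHTS viability read-out; MDA-kb2 AR-luc; R1881-stimulated; 16 h exposure at 37C, 0% CO2; CellTiter-Fluor, 30 min; fluorescence intensity.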
# [14] = qHTS assay to identify small molecule antagonists of the androgen receptor (AR) signaling pathway - cell viability counter screen (AID 743033; also: nearly all actives have a fitted effect of over 45% in size)
# [15] = molecular target: Glucocorticoid receptor (Homo sapiens) (UniProt P04150); experiment: qHTS assay to identify small molecule antagonists of the glucocorticoid receptor (GR) signaling pathway (AID 720692; active = well fitted inhibition curve with a large enough effect in the signal ratio in the repeat runs, not every such curve was filed as active; the % refers to the signal ratio)
# In short: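 GRE-bla HeLa line, dex-stimulated (5 nM final). Compound exposure 18 h, 37 C. Beta-lactamase FRET read after 2 h RT substrate.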
# [16] = molecular target: Androgen receptor (Homo sapiens) (UniProt P10275); experiment: qHTS assay to identify small molecule antagonists of the androgen receptor (AR) signaling pathway (AID 743035; active = well fitted inhibition curve with a large enough effect in the signal ratio in the repeat runs, not every such curve was filed as active; the % refers to the signal ratio; also: potency is read from the fitted curve at half-maximal effect)
# Sequence of Androgen receptor (Homo sapiens) (P10275 whole entry, looked up): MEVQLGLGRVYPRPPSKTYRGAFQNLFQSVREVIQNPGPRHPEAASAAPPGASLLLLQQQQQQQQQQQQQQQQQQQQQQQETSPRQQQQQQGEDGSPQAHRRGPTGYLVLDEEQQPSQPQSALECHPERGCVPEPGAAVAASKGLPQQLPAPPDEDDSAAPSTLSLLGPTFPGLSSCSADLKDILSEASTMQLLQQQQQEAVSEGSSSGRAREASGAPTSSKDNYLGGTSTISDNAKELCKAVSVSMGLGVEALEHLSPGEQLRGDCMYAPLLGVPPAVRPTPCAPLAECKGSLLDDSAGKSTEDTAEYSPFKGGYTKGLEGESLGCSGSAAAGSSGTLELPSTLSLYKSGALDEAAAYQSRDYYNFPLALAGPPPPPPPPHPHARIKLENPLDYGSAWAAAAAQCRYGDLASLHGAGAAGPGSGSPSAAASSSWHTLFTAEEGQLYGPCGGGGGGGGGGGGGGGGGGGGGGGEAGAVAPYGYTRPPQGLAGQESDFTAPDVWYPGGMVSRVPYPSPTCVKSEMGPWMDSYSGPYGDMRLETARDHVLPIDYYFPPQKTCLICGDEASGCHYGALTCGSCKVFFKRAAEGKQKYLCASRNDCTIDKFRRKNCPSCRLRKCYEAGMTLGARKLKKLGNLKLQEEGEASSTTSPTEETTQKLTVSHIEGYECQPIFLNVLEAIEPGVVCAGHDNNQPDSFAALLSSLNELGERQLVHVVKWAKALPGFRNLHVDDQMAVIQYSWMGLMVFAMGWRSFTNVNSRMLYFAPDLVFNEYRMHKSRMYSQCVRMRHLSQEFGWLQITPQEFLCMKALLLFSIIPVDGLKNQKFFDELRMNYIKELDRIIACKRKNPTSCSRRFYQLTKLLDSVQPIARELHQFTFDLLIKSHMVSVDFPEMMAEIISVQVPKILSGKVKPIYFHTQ
# In short: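 In this cell-based reporter screen, compounds were tested in concentration series against R1881-activated HEK293 cells expressing beta-lactamase under UAS control; after 16 h at 37C, FRET substrate was added and fluorescence read 2 h later.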
# [17] = molecular target: Androgen receptor (Homo sapiens) (UniProt P10275); experiment: qHTS assay to identify small molecule agonists of the androgen receptor (AR) signaling pathway (AID 743036; active = well fitted activation curve with a large enough effect in the signal ratio in the repeat runs, with a control signal flat, not every such curve was filed as active; the % refers to the signal ratio)
# In short: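 Screening used 2,000 AR-bla HEK293 cells per well, treated 16 h at 37C with test compounds in DMSO alongside positive and DMSO-only controls; beta-lactamase activity was then read by LiveBLAzer B/G FRET fluorescence after 2 h at room temperature.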
# [18] = molecular target: Androgen receptor (Homo sapiens) (UniProt P10275); experiment: qHTS assay to identify small molecule agonists of the androgen receptor (AR) signaling pathway using the MDA cell line (AID 743040; also: nearly all actives have a fitted effect of over 20% in size)
# In short: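 Agonist activity is measured as luciferase luminescence in human MDA-kb2 cells whose MMTV reporter responds to both AR and GR. Compounds in DMSO incubate 16 h at 37C, 0% CO2, and ONE-Glo is read after 30 min.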
# [19] = molecular target: Androgen receptor (Homo sapiens) (UniProt P10275); experiment: qHTS assay to identify small molecule antagonists of the androgen receptor (AR) signaling pathway using the MDA cell line (AID 743042; also: nearly all actives have a fitted effect of over 55% in size; also: potency is read from the fitted curve at half-maximal effect)
# In short: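 MDA-kb2 cells (human breast carcinoma, stably carrying an MMTV-luciferase reporter responsive to AR and GR) were plated at 3,000 cells/well and preincubated 5 hr at 37C, then given compound plus R1881 agonist for 16 h. ONE-Glo luminescence was read.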
compound,measurement,setting,value
Cc1ccc(-c2nc3ccc(C)cn3c2CC(=O)N(C)C)cc1,outcome,[1],inactive
same,outcome,[2],inactive
same,outcome,[3],inactive
same,outcome,[4],inactive
same,outcome,[5],inactive
same,outcome,[6],inactive
same,outcome,[7],inactive
same,Potency,[8],23.9 µM (active)
same,Potency,[9],inactive
same,Potency,[10],inactive
same,Potency,[11],inactive
same,Potency,[12],inactive
same,Potency,[13],inactive
CCCCCCC1CCOC1=O (stereo not drawn),outcome,[1],inactive
same,outcome,[2],inactive
same,outcome,[3],inactive
same,outcome,[4],inactive
same,outcome,[5],inactive
same,outcome,[6],inactive
same,outcome,[7],inactive
same,Potency,[8],inactive
same,Potency,[9],inactive
same,Potency,[10],inactive
same,Potency,[11],inactive
same,Potency,[12],inactive
same,Potency,[14],inactive
same,Potency,[13],inactive
CCN[C@@H](C)Cc1ccccc1,outcome,[1],inactive
same,outcome,[2],inactive
same,outcome,[3],inactive
same,outcome,[4],inactive
same,outcome,[5],inactive
same,outcome,[6],inactive
same,outcome,[7],inactive
same,Potency,[15],inactive
same,Potency,[9],inactive
same,Potency,[10],inactive
same,Potency,[14],inactive
same,Potency,[16],inactive
same,outcome,[17],inactive
same,outcome,[18],inactive
same,Potency,[13],inactive
same,Potency,[19],inactive
C/C(=N\NC(=O)Nc1cc(F)cc(F)c1)c1ncccc1C(=O)O,outcome,[1],inactive
same,outcome,[2],inactive
same,outcome,[3],inactive
same,outcome,[4],inactive
same,outcome,[5],inactive
same,outcome,[6],inactive
same,outcome,[7],inactive
same,Potency,[8],inactive
same,Potency,[9],inactive
same,Potency,[10],inactive
same,Potency,[11],inactive
same,Potency,[12],inactive
same,Potency,[14],inactive
same,Potency,[13],inactive
C[C@H](CN1CCOCC1)C(C(=O)N1CCCC1)(c1ccccc1)c1ccccc1,outcome,[1],inactive
same,outcome,[2],inactive
same,outcome,[3],inactive
same,outcome,[4],inactive
same,outcome,[5],inactive
same,outcome,[6],inactive
same,outcome,[7],inactive
same,Potency,[8],inactive
same,Potency,[9],inactive
same,Potency,[10],33.2 µM (active)
same,Potency,[11],37.3 µM (active)
same,Potency,[12],59.1 µM (active)
same,Potency,[14],inactive
same,outcome,[17],inactive
same,outcome,[18],inactive
same,Potency,[13],inactive
same,Potency,[19],inactive
C=C(Cl)CSC(=S)N(CC)CC,outcome,[1],inactive
same,outcome,[2],inactive
same,outcome,[3],inactive
same,outcome,[4],inactive
same,outcome,[5],inactive
same,outcome,[6],inactive
same,outcome,[7],inactive
same,Potency,[9],inactive
same,Potency,[10],33.5 µM (active)
same,Potency,[11],66.8 µM (active)
same,Potency,[12],53 µM (active)
same,Potency,[13],inactive
CCC(=O)c1ccc(Cl)cc1,outcome,[1],inactive
same,outcome,[2],inactive
same,outcome,[3],inactive
same,outcome,[4],inactive
same,outcome,[5],inactive
same,outcome,[6],inactive
same,outcome,[7],inactive
same,Potency,[8],inactive
same,Potency,[9],inactive
same,Potency,[10],inactive
same,Potency,[11],inactive
same,Potency,[12],inactive
same,Potency,[14],inactive
same,Potency,[13],inactive
CCC(=O)OC1(c2ccccc2)CCN(C)CC1,outcome,[1],inactive
same,outcome,[2],inactive
same,outcome,[3],inactive
same,outcome,[4],inactive
same,outcome,[5],inactive
same,outcome,[6],inactive
same,outcome,[7],inactive
same,Potency,[9],inactive
same,Potency,[12],inactive
same,Potency,[13],inactive
Cc1cc(OC(=O)N(C)C)nn1C(=O)N(C)C,outcome,[1],inactive
same,outcome,[2],inactive
same,outcome,[3],inactive
same,outcome,[4],inactive
same,outcome,[5],inactive
same,outcome,[6],inactive
same,outcome,[7],inactive
same,Potency,[9],inactive
same,Potency,[10],inactive
same,Potency,[11],inactive
same,Potency,[12],inactive
same,Potency,[14],inactive
same,Potency,[13],inactive
COc1ccc(CN2CCNCC2)c(OC)c1OC,"fluorescence, % of fluorescein",[1],0.0001% [at 18.6 µM]
same,"fluorescence, % of fluorescent control",[2],-0.0368% [at 18.6 µM]
same,activity change,[3],-0.0737% [at 18.6 µM]
same,"fluorescence, % of fluorescent control",[4],-0.395% [at 18.6 µM]
same,"fluorescence, % of fluorescent control",[5],-0.057% [at 18.6 µM]
same,"fluorescence, % of fluorescein control",[6],-0.137% [at 18.6 µM]
same,"fluorescence, % of fluorescent control",[7],-0.0322% [at 18.6 µM]
same,Potency,[15],inactive
same,Potency,[9],inactive
same,Potency,[10],inactive
same,Potency,[11],inactive
same,Potency,[12],inactive
same,Potency,[13],inactive
ClC(Cl)(Cl)Cl,outcome,[1],inactive
same,outcome,[2],inactive
same,outcome,[3],inactive
same,outcome,[4],inactive
same,outcome,[5],inactive
same,outcome,[6],inactive
same,outcome,[7],inactive
same,Potency,[9],inactive
same,Potency,[10],inactive
same,Potency,[11],inactive
same,Potency,[12],inactive
same,Potency,[13],inactive
CCN(CC)C1CCCCC1,outcome,[1],inactive
same,outcome,[2],inactive
same,outcome,[3],inactive
same,outcome,[4],inactive
same,outcome,[5],inactive
same,outcome,[6],inactive
same,outcome,[7],inactive
same,Potency,[15],inactive
same,Potency,[9],inactive
same,Potency,[11],inactive
same,Potency,[14],inactive
same,Potency,[16],inactive
same,outcome,[17],inactive
same,outcome,[18],inactive
same,Potency,[13],inactive
same,Potency,[19],inactive
CN=CNc1ccc(C)cc1C,outcome,[1],inactive
same,outcome,[2],inactive
same,outcome,[3],inactive
same,outcome,[4],inactive
same,outcome,[5],inactive
same,outcome,[6],inactive
same,outcome,[7],inactive
same,Potency,[15],inactive
same,Potency,[9],inactive
same,Potency,[10],inactive
same,Potency,[11],inactive
same,Potency,[12],inactive
same,Potency,[14],inactive
same,Potency,[13],inactive
CCNc1nc(NCC)nc(SC)n1,outcome,[1],inactive
same,outcome,[2],inactive
same,outcome,[3],inactive
same,outcome,[4],inactive
same,outcome,[5],inactive
same,outcome,[6],inactive
same,outcome,[7],inactive
same,Potency,[8],inactive
same,Potency,[9],inactive
same,Potency,[13],inactive
CCOC1Oc2ccc(OS(C)(=O)=O)cc2C1(C)C (stereo not drawn),outcome,[1],inactive
same,outcome,[2],inactive
same,outcome,[3],inactive
same,outcome,[4],inactive
same,outcome,[5],inactive
same,outcome,[6],inactive
same,outcome,[7],inactive
same,Potency,[9],inactive
same,Potency,[11],27.1 µM (active)
same,Potency,[12],54 µM (active)
same,Potency,[16],43.3 µM (active)
same,outcome,[17],inactive
same,outcome,[18],inactive
same,Potency,[19],60.6 µM (active)
CCC(C)(C#N)N=NC(C)(C#N)CC (stereo not drawn),outcome,[1],inactive
same,outcome,[2],inactive
same,outcome,[3],inactive
same,outcome,[4],inactive
same,outcome,[5],inactive
same,outcome,[6],inactive
same,outcome,[7],inactive
same,Potency,[9],inactive
same,Potency,[10],inactive
same,Potency,[11],inactive
same,Potency,[12],inactive
same,Potency,[16],inactive
same,outcome,[17],inactive
same,outcome,[18],inactive
same,Potency,[13],inactive
same,Potency,[19],inactive
COC(=O)c1ccccc1CS(=O)(=O)NC(=O)Nc1nc(OC)cc(OC)n1,outcome,[1],inactive
same,outcome,[2],inactive
same,outcome,[3],inactive
same,outcome,[4],inactive
same,outcome,[5],inactive
same,outcome,[6],inactive
same,outcome,[7],inactive
same,Potency,[9],inactive
same,Potency,[10],inactive
same,Potency,[11],inactive
same,Potency,[12],inactive
same,Potency,[13],inactive
ClCOCCl,outcome,[1],inactive
same,outcome,[2],inactive
same,outcome,[3],inactive
same,outcome,[4],inactive
same,outcome,[5],inactive
same,outcome,[6],inactive
same,outcome,[7],inactive
same,Potency,[8],inactive
same,Potency,[15],inactive
same,Potency,[9],inactive
same,Potency,[10],inactive
same,Potency,[11],inactive
same,Potency,[12],inactive
same,Potency,[14],inactive
same,Potency,[13],inactive
O=[N+]([O-])CCO,outcome,[1],inactive
same,outcome,[2],inactive
same,outcome,[3],inactive
same,outcome,[4],inactive
same,outcome,[5],inactive
same,outcome,[6],inactive
same,outcome,[7],inactive
same,Potency,[8],inactive
same,Potency,[9],inactive
same,Potency,[10],inactive
same,Potency,[12],inactive
same,Potency,[14],inactive
same,Potency,[13],inactive
O=c1[nH]oc2c1CCNC2,outcome,[1],inactive
same,outcome,[2],inactive
same,outcome,[3],inactive
same,outcome,[4],inactive
same,outcome,[5],inactive
same,outcome,[6],inactive
same,outcome,[7],inactive
same,Potency,[8],inactive
same,Potency,[15],inactive
same,Potency,[9],inactive
same,Potency,[10],inactive
same,Potency,[11],inactive
same,Potency,[12],inactive
same,Potency,[14],inactive
same,Potency,[13],inactive
